Experimental data as given in PubChem BioAssay AID1347056 (Sanford-Burnham Center for Chemical Genomics, 2019).
Hit rate of the full screen: of about 360,000 compounds, about 3,600 (1%) were called active.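 The calls were made as follows: active = compounds whose plate-normalised and pattern-corrected inhibition of the luciferase reporter signal at the single screening dose is 50% or more; inactive = the rest.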 This excerpt belongs to a sample that is enriched for actives.

assay: inhibitors of TROY-driven NF-kB signaling, primary screen, Q293 LMP1-TROYcd cells, NF-kB luciferase, uHTS (AID 1347056); conditions: Q293 LMP1-TROYcd NF-kB luciferase reporter, 4 h; at 10 µM; stronger effect = higher value

inhibition, active:
O=C1c2ccccc2S(=O)(=O)c2cc(N3CCN(c4ccccn4)CC3)ccc21 69.7%, Cc1ccsc1C(=O)OCC(=O)c1cc(C)n(CC2CCCO2)c1C (stereo not given) 78.8%, Cc1cc(C(=O)COC(=O)C2CC2)c(C)n1-c1ccc(F)cc1 90.5%, O=C(Nc1cc(Cl)ccc1N1CCOCC1)c1ccc(N2CCCC2=O)cc1 70.3%, c1ccc(-c2nnc(SCc3nc4ccccc4[nH]3)o2)cc1 57.9%, COc1cc2c(cc1OC)C(C)N(S(=O)(=O)c1cnc(Cl)c(Cl)c1)CC2 (stereo not given) 62.8%, Cc1cc(Cl)c(S(=O)(=O)Nc2ccc3c(c2)OCCO3)cc1OCC(N)=O 77.5%

inhibition, inactive:
CCCCn1c(N)c(N(CCC(C)C)C(=O)c2ccc(COc3ccccc3)o2)c(=O)[nH]c1=O -19.5%, Cc1cccc(-c2nnc(SCC(=O)O)n2Cc2ccccc2)c1 -6.32%, O=C(C1CCCN(S(=O)(=O)c2ccccc2)C1)N1CCN(c2ccc(F)cc2)CC1 (stereo not given) 3.28%, COc1ccc(NC(=O)CCCNC(=O)Cn2cnc3sc4c(c3c2=O)CCCC4)cc1OC -6.14%, CC(C)CNc1ncnc2c1cnn2Cc1ccc(Cl)cc1 -3.29%, Cc1ccc(Cc2c(-c3ccc(Cl)cc3)nc3c4ccccc4ccn23)cc1 4.34%, Cc1cc(=O)c2ccc(NC(=O)c3ccccc3)cc2[nH]1 -14.4%, CCCc1cc(=O)[nH]c2nnc(SCC(=O)Nc3nnc(SCC)s3)n12 -11.1%, CC(=NC1CCN(Cc2ccccc2)CC1)c1c(O)[nH]c(=O)[nH]c1=O 26.3%, O=C(Oc1ccc(-c2nnco2)cc1)c1ccc(F)c(S(=O)(=O)N2CCOCC2)c1 40.2%, COc1ccc(OC)c(CCNC(=O)CCn2ccc3cc(S(=O)(=O)N4CCCC4)ccc32)c1 -2.42%, CC(C)NC(=O)N1Cc2cc(C(=O)NCC(F)(F)F)nc(-c3cccc(-c4cc5ccccc5o4)c3)c2[C@@H]1CCO 9.45%, CCc1cccc(CC)c1NC(=S)NCc1ccc2[nH]c(C)cc2c1 -11.8%, CCCCN1Cc2c(nc3cc(-c4ccccc4)[nH]n3c2=O)C1=O 6.47%, COC(=O)c1cc2c(ccn2C)n1C 0.05%, COc1ccc(OC)c(C(O)c2nc3ccccc3n2C)c1 (stereo not given) -7.8%, Cc1nc2sccn2c(=O)c1S(=O)(=O)NCCc1ccccc1 -4.17%, O=C(Nc1ccc(N2CCOCC2)nc1)c1c(F)cccc1F -14.2%
